Sampled rows, rich in hits. Any-hit rate of the full collection: about 19%.
TDP1 cell CPT – DT40-hTDP1 cell growth loss with CPT. 420,000 tested, 12% active. chicken DT40 Tdp1-/-;hTDP1 cells + 20 nM CPT, ATP luminescence, 48 h. Potency, µM (highest dose often 46.2 µM), for inactives: at the highest dose activity change, negative = growth inhibition, actives largely listed as inhibitors; also: nearly all actives have a fitted effect of over 55% in size
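Cell growth measured by CellTiter-Glo luminescence after a minimum 48 h, 37 C compound exposure with 20 nM CPT in Tdp1-knockout DT40 cells stably expressing hTDP1, seeded 400/well; qHTS titration format.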
HT1080-NT tox – kills 2HG-producing HT-1080-NT fibrosarcoma cells. 360,000 tested, 1.6% active. Potency, µM (doses to about 46.1 µM), inactives show top-dose activity, negative = less viability, most hits filed as cytotoxic. HT-1080-NT fibrosarcoma viability, CellTiter-Glo ATP luminescence, 48 h;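 also: NT is the 2HG producing partner of a matched IDH1 knockdown line; 0% = DMSO-treated cells and -100% = media-only wells without cells; nearly all actives have a fitted effect of over 55% in size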
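HT-1080-NT; 750 cells/well; 5% FBS RPMI; 48 h compound, 37 degrees C; CellTiter-Glo luminescence; curve fitting and curve-class assignment.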
DT40 TDP1 no CPT – qHTS for Inhibitors of human tyrosyl-DNA phosphodiesterase 1 (TDP1): qHTS in cells in absence of CPT; DT40 Tdp1-/- hTDP1 cells, no CPT, ATP luminescence, 48 h; Potency, µM (series often up to 46.2 µM), inactives show at the top dose activity change, negative = growth inhibition, most hits filed as inhibitors; 420,000 tested, 15% active; AID 686978, 2013; also: nearly all actives have a fitted effect of over 55% in size
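No-CPT arm: Tdp1-/-;hTDP1 DT40 cells (400/well) plus compounds, incubated ≥48 hr at 37 °C. Readout CellTiter-Glo luminescence.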
HT1080 IDH1KD tx – toxicity to HT-1080 IDH1 knockdown cells (counter line). HT-1080 IDH1 knockdown viability, ATP luminescence, 48 h. Potency, µM (series often up to 46.1 µM), inactives show at the top dose activity, negative = toxicity, hits mostly cytotoxic. 360,000 tested, 2% active;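 also: 0% = DMSO wells and -100% = cell-free medium wells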
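Cytotoxicity counter-line: IDH1KD HT-1080, 48 h, CellTiter-Glo. Curves classed by r2, magnitude and activity.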
KB-V1 MDR tox – kills drug-selected multidrug resistant KB-V1 cells; KB-V1 MDR cells viability, CellTiter-Glo, 72 h; Potency, µM (series often up to 46.1 µM), usual class: cytotoxic; 400,000 tested, 3.4% active; AID 1347076; also: nearly all actives have a fitted effect of over 60% in size
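Cytotoxicity via CellTiter-Glo luminescence after 72 h compound exposure at 37 degrees C. Cells: drug-selected KB-V1 line, DMEM phenol-red free plus 10% FBS. Compounds tested at multiple concentrations; normalized data fitted to concentration-effect curves.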
KB-3-1 tox – KB-3-1 parental cell cytotoxicity; 400,000 tested, 1.4% active; Potency, µM (highest dose often 46.1 µM), most hits filed as cytotoxic; AID 1347075; KB-3-1 viability, CellTiter-Glo ATP luminescence, 72 h; also: nearly all actives have a fitted effect of over 60% in size
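Parental KB-3-1 viability, qHTS format: 72 h compound exposure, 37 °C; CellTiter-Glo; media-only wells and DMSO plates as controls; concentration-effect fits on corrected data.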
The depositor's hits bear a star; i = inactive; u = inconclusive; x = no result shown; [ ] = dose if it differs, or a comment. Calls follow the shape of the dose curve; as a rule, active = well fitted curve in the direction sought with a large enough effect; inconclusive = small, poorly fitted or top-dose-only effect, or another doubt; inactive = no such curve, though single readings can be large; an effect the other way counts as inactive or inconclusive. Unless noted, % is scaled to controls: 0 for no effect and ±100 for the full control effect; potency is read from the fitted curve at half-maximal effect.

SMILES	TDP1 cell CPT	HT1080-NT tox	DT40 TDP1 no CPT	HT1080 IDH1KD tx	KB-V1 MDR tox	KB-3-1 tox
C/C(=N\NC(=O)c1cccc(Cl)c1)C1C(=O)c2ccccc2C1=O	0.92µM*	13µM*	0.82µM*	8.2µM*	9.2µM*	23µM*
O=C(Oc1cc(=O)oc2c1c(=O)n1c3c(cccc23)CC1)c1ccc(F)cc1	-26%	0%	23µM*	16%	i	i
Cc1ccc2c(c1)[C@H]1[C@H](CO2)[C@H](c2ccccc2)[C@]2(C)C(=O)Nc3cc(Cl)ccc3C(=O)N12	u	u	21µM*	u	u	u
CC(=O)N1c2ccc(S(=O)(=O)NCc3ccc(Cl)cc3)cc2CC1C (stereo not given)	u	x	23µM*	x	x	x
O=C(O)/C=C1\CCCc2ccccc2[C@H]1O	-11%	x	-6%	x	x	x
CN1C[C@@H]2[C@@H]3C(=O)N(C)C(=O)[C@@H]3[C@](Cc3ccccc3)(C1=O)N2C(=O)c1ccc(Cl)cc1	-1%	9%	-5%	6%	i	i
C=CCN(CC=C)C(=O)Nc1ccc2nc(C)sc2c1	-25%	10%	21µM*	16%	i	i
Cc1c(CCOC(=O)C23CC4CC(CC(C)(C4)C2)C3)sc[n+]1CC(=O)c1ccccc1	23µM*	u	21µM*	u	i	u
COc1ccccc1Nc1nc(-c2ccc([N+](=O)[O-])cc2)nc2ccccc12	u	3%	u	3%	i	i
COc1cc(OC)cc(-c2c(Sc3ccccc3)c3cc(-c4cnc(OC)nc4)ccc3n2C)c1	-13%	4%	-29%	12%	i	i
CC(C)C(=O)Nc1ccc2nc(SCC(=O)N3CCOCC3)sc2c1	-26%	x	u	x	x	x
COC(=O)C1(C(F)(F)F)C2C=CC(C2)N1S(=O)(=O)c1ccc(C)cc1 (stereo not given)	23µM*	4%	21µM*	-9%	i	i
CCN(CC)S(=O)(=O)c1ccc2oc(SCC(=O)Nc3cc(C)on3)nc2c1	0.65µM*	-3%	0.73µM*	u	3.7µM*	u
COc1ccc(-c2ccc(CCC(=O)O)n2-c2cc(OC)ccc2OC)cc1	u	23µM*	u	u	u	u
CCn1cc(S(=O)(=O)c2ccc(C)cc2C)c(=O)c2cc(F)c(N3CCCC3)cc21	u	x	u	x	i	i
CCc1cc(=O)oc2cc(OCc3ccc(C(=O)O)o3)ccc12	4%	-3%	-23%	-2%	i	i
CCc1nc2oc3ccccc3c(=O)c2cc1C(=O)OC	0%	9%	-27%	12%	i	i
Cc1nc2ccc(NC(=O)Cc3ccsc3)cc2s1	16µM*	-2%	13µM*	0%	i	i
CCN(CC)c1ccc(S(=O)(=O)N2CCOCC2)cc1NC(=O)CN1CCc2ccccc2C1	4.6µM*	-11%	7.3µM*	u	u	i
COc1cc(-c2nnc(SCCOc3ccc(C)c(Cl)c3)o2)cc(OC)c1OC	u	x	u	x	i	i
Cc1ccc(S(=O)(=O)Oc2ccccc2/C=N/N=C(N)N)cc1	u	-9%	18µM*	u	i	i
Clc1ccc(Cn2ncc3c(N4CCCC4)ncnc32)cc1	-13%	-6%	u	-1%[9.24 µM]	i	i
Oc1ccc(C=NN=C2c3ccccc3-c3ccccc32)c(O)c1	u	0%	15µM*	-1%	u	u
CCOc1ccc(OCc2cccc(C(=O)N3CCCCCC3)c2)cc1	u	-16%	u	-1%	u	i
Cc1ccc(NS(=O)(=O)c2ccc(-c3coc(C)n3)cc2)c(Br)c1	-14%	0%	-11%	-10%	i	i
SMILES	TDP1 cell CPT	HT1080-NT tox	DT40 TDP1 no CPT	HT1080 IDH1KD tx	KB-V1 MDR tox	KB-3-1 tox
CC(C)c1nc2c(c(=O)n(C)c(=O)n2C)n1C	4%	2%	7%	6%	i	i
CCCCN(C(=O)CCNC(=O)NC12CC3CC(CC(C3)C1)C2)c1c(N)n(CCC)c(=O)[nH]c1=O	1%	-5%	-3%	-1%	i	i
CCc1cccc(C)c1NC(=O)CSc1nc2ccccc2nc1Cc1ccccc1	u	x	16µM*	x	x	x
O=C(Nc1cccc(Cl)c1)Nc1nnc(CSCCOc2ccc(Cl)cc2)s1	3.3µM*	16µM*	3.3µM*	18µM*	i	u
OC(CN1CCCCC1)Cn1c2ccc(Cl)cc2c2cc(Cl)ccc21 (stereo not given)	u	21µM*	15µM*	u	u	u
CC(=O)NC(c1cc(F)c2cccnc2c1O)C1CC1 (stereo not given)	x	x	x	x	i	u
COc1ccc(N2CC(NC(=O)c3ccc4c(c3)OCO4)CC2=O)cc1 (stereo not given)	-24%	x	-20%	x	x	x
CN1CCCc2ccccc21	-1%	x	-14%	x	i	i
O=[N+]([O-])c1cccnc1N1CCC(c2cc(-c3ccc(Cl)cc3Cl)n[nH]2)CC1	18µM*	u	21µM*	u	i	i
Cc1ccc(-c2cc(C(F)F)n3ncc(C(=O)N4CCc5ccccc54)c3n2)cc1	1.8µM*	2.9µM*	1.8µM*	2.3µM*	5.8µM*	i
CSc1ccc(CN2CCC(CO)(CCOc3ccccc3)CC2)cc1	u	-1%	u	-3%	i	i
COc1ccc(Nc2c[nH]c(=O)[nH]c2=O)cc1	-12%	0%	-12%	12%	i	i
CN1CCN(c2nc3c(S(=O)(=O)c4ccc(Cl)cc4)nnn3c3ccsc23)CC1	u	x	u	x	i	i

Screens as filed in PubChem BioAssay.
